± gives the standard deviation.
T1: HaloTag-ATRX ADD domain (163-292)
T1 chain: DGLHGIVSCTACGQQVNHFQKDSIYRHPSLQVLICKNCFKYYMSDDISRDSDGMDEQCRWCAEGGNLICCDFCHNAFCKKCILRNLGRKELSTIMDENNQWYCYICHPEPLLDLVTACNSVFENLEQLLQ

B1: Unmod H1 variant P K K S V A F K K T K K E (peptide)
chain: PKKSVAFKKTKKE
B2: Unmod H1 variant T K K E I K K V A T P K K (peptide)
chain: TKKEIKKVATPKK
B3: Unmod H1 variant T P K K A S K P K K A A S (peptide)
chain: TPKKASKPKKAAS
B4: Unmod H1 variant K A A S K A P T K K P K A (peptide)
chain: KAASKAPTKKPKA
B5: Unmod H1 variant K P K A T P V K K A K K K (peptide)
chain: KPKATPVKKAKKK
B6: Unmod H1 variant A K K K L A A T P K K A K (peptide)
chain: AKKKLAATPKKAK
B7: Unmod H1 variant K K A K K P K T V K A K P (peptide)
chain: KKAKKPKTVKAKP
B8: Unmod H1 variant K A K P V K A S K P K K A (peptide)
chain: KAKPVKASKPKKA
B9: Unmod H1 variant P K K A P V K P K A K S S (peptide)
chain: PKKAPVKPKAKSS
B10: Unmod H1 variant S E T V P P A P A A S A A (peptide)
chain: SETVPPAPAASAA

Biological target: T1, HaloTag-ATRX ADD domain (163-292)
Test: peptide microarray binding signal (635 nm), min-max normalized on array (fraction of array maximum); higher = stronger binding
Details: peptide region: Unmod H1 variant; binder concentration: 50 nM
How it was run: (§1)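 Arrays carried histone 13-mer peptide–cellulose conjugates printed in triplicate on nitrocellulose alongside a Cy3 tracer. After overnight blocking at 4°C, they were incubated for 1 h at 4°C with biotin-labelled HaloTag reader fusions (10 nM to 1 μM) plus streptavidin-Alexa Fluor 647, or with rabbit histone antibodies (1:10,000 to 1:2,000) plus anti-rabbit Alexa 647. Scanning on an Axon GenePix 4000B used 635 nm for signal and 532 nm for misprints. The binding signal reported is each triplicate's mean spot intensity after per-library min-max scaling.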

Row | Binder | peptide microarray binding signal
1 | B1 | 0.0103 ± 0.00015
2 | B2 | 0.0108 ± 0.00026
3 | B3 | 0.0118 ± 0.00065
4 | B4 | 0.0142 ± 0.00045
5 | B5 | 0.0137 ± 0.0012
6 | B6 | 0.01188 ± 3e-05
7 | B7 | 0.0134 ± 0.00092
8 | B8 | 0.01229 ± 0.00011
9 | B9 | 0.0131 ± 0.00065
10 | B10 | 0.0132 ± 0.00014

Same assay, conditions: peptide region: Unmod H1 variant; binder concentration: 500 nM

Row | Binder | peptide microarray binding signal
11 | B1 | 0.00867 ± 0.00023
12 | B2 | 0.00952 ± 0.00026
13 | B3 | 0.00967 ± 0.00036
14 | B4 | 0.0141 ± 0.00028
15 | B5 | 0.0124 ± 0.00028
16 | B6 | 0.0112 ± 0.00064
17 | B7 | 0.00981 ± 0.00033
18 | B8 | 0.00971 ± 0.00061
19 | B9 | 0.0107 ± 0.00047
20 | B10 | 0.00691 ± 0.00014

biological target: HaloTag-ING2 PHD (mouse Ing2 200-280); test: as above; details: peptide region: Unmod H1 variant; binder concentration: 10 nM
How it was run: as §1

Row | Binder | peptide microarray binding signal
21 | B1 | 0.00203 ± 5.4e-05
22 | B2 | 0.00185 ± 3.8e-05
23 | B3 | 0.00167 ± 1.7e-05
24 | B4 | 0.00257 ± 0.00013
25 | B5 | 0.00209 ± 5.3e-05
26 | B6 | 0.00203 ± 2.1e-05
27 | B7 | 0.00215 ± 4.5e-05
28 | B8 | 0.00292 ± 7.4e-05
29 | B9 | 0.00245 ± 0.0001
30 | B10 | 0.00448 ± 6.1e-05

same assay, conditions: peptide region: Unmod H1 variant; binder concentration: 100 nM

Row | Binder | peptide microarray binding signal
31 | B1 | 0.00298 ± 7.3e-05
32 | B2 | 0.00482 ± 0.0004
33 | B3 | 0.00489 ± 0.00044
34 | B4 | 0.019 ± 0.0066
35 | B5 | 0.00319 ± 0.00028
36 | B6 | 0.00397 ± 0.00028
37 | B7 | 0.00645 ± 0.00057
38 | B8 | 0.00574 ± 0.00036
39 | B9 | 0.00496 ± 0.0015
40 | B10 | 0.00446 ± 0.00013

biological target: anti-H3K4me3 antibody ab8580; test: as above; details: peptide region: Unmod H1 variant; binder concentration: 1:2,000 dilution
How it was run: as §1

Row | Binder | peptide microarray binding signal
41 | B1 | 0.000321 ± 6.7e-06
42 | B2 | 0.000604 ± 3e-05
43 | B3 | 0.000698 ± 3.6e-05
44 | B4 | 0.000963 ± 1.4e-05
45 | B5 | 0.000547 ± 2.7e-05
46 | B6 | 0.000415 ± 8.4e-06
47 | B7 | 0.000642 ± 1.6e-05
48 | B8 | 0.00051 ± 8.6e-06
49 | B9 | 0.00034 ± 2.1e-05
50 | B10 | 0.00151 ± 2.3e-05

same assay, conditions: peptide region: Unmod H1 variant; binder concentration: 1:10,000 dilution

Row | Binder | peptide microarray binding signal
51 | B1 | 0.000628 ± 6.7e-06
52 | B2 | 0.000628 ± 6.7e-06
53 | B3 | 0.000571
54 | B4 | 0.001027 ± 1e-05
55 | B5 | 0.00126 ± 2.2e-05
56 | B6 | 0.000799 ± 2.2e-05
57 | B7 | 0.000628 ± 6.7e-06
58 | B8 | 0.000685 ± 7.2e-06
59 | B9 | 0.000685 ± 7.2e-06
60 | B10 | 0.00223 ± 4e-05

biological target: anti-H3K9me3 antibody ab8898; test: as above; details: peptide region: Unmod H1 variant; binder concentration: 1:2,000 dilution
How it was run: as §1

Row | Binder | peptide microarray binding signal
61 | B1 | 0.000423 ± 4.2e-05
62 | B2 | 0.000121 ± 1.3e-06
63 | B3 | 0.000181
64 | B4 | 0.000257 ± 5.3e-06
65 | B5 | 0.0008 ± 0.00013
66 | B6 | 0.000272
67 | B7 | 0.000151 ± 1.6e-06
68 | B8 | 0.000196 ± 2.1e-06
69 | B9 | 0.000362 ± 1.9e-05
70 | B10 | 0.000891 ± 7.7e-05

same assay, conditions: peptide region: Unmod H1 variant; binder concentration: 1:10,000 dilution

Row | Binder | peptide microarray binding signal
71 | B1 | 0.000519 ± 5.6e-06
72 | B2 | 0.000519 ± 5.6e-06
73 | B3 | 0.000519 ± 5.6e-06
74 | B4 | 0.000807 ± 1.5e-05
75 | B5 | 0.000634 ± 1.2e-05
76 | B6 | 0.00098 ± 4.6e-05
77 | B7 | 0.000634 ± 1.2e-05
78 | B8 | 0.000692 ± 7.3e-06
79 | B9 | 0.000865 ± 2.4e-05
80 | B10 | 0.00115 ± 2e-05
